Reference: PubChem BioAssay AID1159580 (chemical genetic matrix, 2015)
Several values for one entry are separate records, joined by “and”; a condition that tells them apart may be missing. Identical values can stand only once. Out of some 5,500 compounds screened, about 2,000 (36%) were called active. About 18% were inconclusive and are not listed. Some of the results follow. Values without a mark were called inactive. Cut-off read from the data, not from the text of the source: active = normalized growth mostly below about 0.91 (no sharp cut-off); inconclusive = no clear call, values can overlap the other calls; inactive = mostly above about 0.92.

Test: chemical genetic growth profiling, strain panel (AID 1159580);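 note: tested at 20 µM; growth read once vehicle control cultures reached saturation at 30 °C; 1 = growth at the plate median or of vehicle wells; lower values mean less growth of the strain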
Conditions: S. cerevisiae deletion strains, growth OD

## OC(CCN1CCCCC1)(c1ccccc1)C1CCCCC1 (stereo unspecified)
Locus YAL013W, strain DEP1, stronger effect = lower value
  normalized growth: 1.01
Locus YAL021C, strain ccr4, stronger effect = lower value
  normalized growth: 0.968
Locus YAL026C, strain drs2, stronger effect = lower value
  normalized growth: 0.994
Locus YAL030W, strain snc1, stronger effect = lower value
  normalized growth: 0.97
Locus YAL040C, strain CLN3, stronger effect = lower value
  normalized growth: 1.06
Locus YBL061C, strain skt5, stronger effect = lower value
  normalized growth: 0.979
Locus YBR009C, strain hhf1, stronger effect = lower value
  normalized growth: 0.993
Locus YBR021W, strain FUR4, stronger effect = lower value
  normalized growth: 0.998
Locus YBR023C, strain chs3, stronger effect = lower value
  normalized growth: 0.977
Locus YBR171W, strain sec66, stronger effect = lower value
  normalized growth: 0.974
Locus YBR229C, strain ROT2, stronger effect = lower value
  normalized growth: 1.01
Locus YBR231C, strain swc5, stronger effect = lower value
  normalized growth: 0.957
Locus YBR279W, strain paf1, stronger effect = lower value
  normalized growth: 0.984
Locus YCL011C, strain gbp2, stronger effect = lower value
  normalized growth: 0.978
Locus YCL016C, strain dcc1, stronger effect = lower value
  normalized growth: 0.993
Locus YCL029C, strain bik1, stronger effect = lower value
  normalized growth: 1
Locus YCL061C, strain MRC1 (second series), stronger effect = lower value
  normalized growth: 0.981
Locus YCL061C, strain MRC1, stronger effect = lower value
  normalized growth: 0.966
Locus YCL069W, strain vba3, stronger effect = lower value
  normalized growth: 0.974
Locus YCR088W, strain abp1, stronger effect = lower value
  normalized growth: 0.98
Locus YDL005C, strain med2, stronger effect = lower value
  normalized growth: 0.972
Locus YDL035C, strain GPR1, stronger effect = lower value
  normalized growth: 1.01
Locus YDL040C, strain nat1, stronger effect = lower value
  normalized growth: 0.98
Locus YDL074C, strain BRE1, stronger effect = lower value
  normalized growth: 0.999
Locus YDL101C, strain DUN1, stronger effect = lower value
  normalized growth: 1.01
Locus YDL134C, strain PPH21, stronger effect = lower value
  normalized growth: 1.01
Locus YDL185W, strain tfp1, stronger effect = lower value
  normalized growth: 1
Locus YDL192W, strain arf1, stronger effect = lower value
  normalized growth: 1.01
Locus YDR001C, strain nth1, stronger effect = lower value
  normalized growth: 0.969
Locus YDR069C, strain doa4, stronger effect = lower value
  normalized growth: 0.948
Locus YDR101C, strain arx1, stronger effect = lower value
  normalized growth: 0.995
Locus YDR137W, strain rgp1, stronger effect = lower value
  normalized growth: 1.02
Locus YDR150W, strain NUM1, stronger effect = lower value
  normalized growth: 1.02 and 0.996
Locus YDR159W, strain sac3, stronger effect = lower value
  normalized growth: 0.998
Locus YDR162C, strain NBP2, stronger effect = lower value
  normalized growth: 1.01
Locus YDR195W, strain ref2
  normalized growth: 0.927
Locus YDR297W, strain sur2, stronger effect = lower value
  normalized growth: 0.965
Locus YDR318W, strain mcm21, stronger effect = lower value
  normalized growth: 0.991
Locus YDR334W, strain swr1, stronger effect = lower value
  normalized growth: 0.975
Locus YDR335W, strain msn5, stronger effect = lower value
  normalized growth: 0.975
Locus YDR363W, strain ESC2, stronger effect = lower value
  normalized growth: 0.954
Locus YDR388W, stronger effect = lower value
  normalized growth: 0.996
Locus YDR392W, strain spt3, stronger effect = lower value
  normalized growth: 1.01
Locus YDR502C, strain sam2, stronger effect = lower value
  normalized growth: 0.998
Locus YEL003W, strain gim4, stronger effect = lower value
  normalized growth: 0.975
Locus YEL037C, strain rad23, stronger effect = lower value
  normalized growth: 0.969
Locus YEL061C, strain CIN8 (second series), stronger effect = lower value
  normalized growth: 0.974
Locus YEL061C, strain CIN8, stronger effect = lower value
  normalized growth: 1.01
Locus YER002W, strain NOP16, stronger effect = lower value
  normalized growth: 1.03
Locus YER015W, strain faa2, stronger effect = lower value
  normalized growth: 0.976
Locus YER016W, strain bim1, stronger effect = lower value
  normalized growth: 1
Locus YER110C, stronger effect = lower value
  normalized growth: 1
Locus YER111C, strain swi4, stronger effect = lower value
  normalized growth: 0.961
Locus YER155C, strain BEM2 (second series), stronger effect = lower value
  normalized growth: 0.929
Locus YER155C, strain BEM2, stronger effect = lower value
  normalized growth: 0.791 (active)
Locus YER167W, strain BCK2, stronger effect = lower value
  normalized growth: 1.01
Locus YFR010W, strain ubp6, stronger effect = lower value
  normalized growth: 0.975
Locus YGL078C, strain dbp3, stronger effect = lower value
  normalized growth: 0.991
Locus YGL086W, strain mad1, stronger effect = lower value
  normalized growth: 0.993
Locus YGL167C, strain pmr1, stronger effect = lower value
  normalized growth: 0.961
Locus YGL173C, strain kem1, stronger effect = lower value
  normalized growth: 0.934
Locus YGL227W, strain vid30, stronger effect = lower value
  normalized growth: 0.982
Locus YGL240W, strain doc1, stronger effect = lower value
  normalized growth: 0.961
Locus YGL248W, strain PDE1, stronger effect = lower value
  normalized growth: 1.01
Locus YGL253W, strain hxk2, stronger effect = lower value
  normalized growth: 0.97
Locus YGR078C, strain PAC10, stronger effect = lower value
  normalized growth: 0.996
Locus YGR135W, strain pre9, stronger effect = lower value
  normalized growth: 0.985
Locus YGR229C, strain SMI1, stronger effect = lower value
  normalized growth: 1 and 0.945
Locus YGR252W, strain gcn5, stronger effect = lower value
  normalized growth: 0.975
Locus YHR013C, strain ard1, stronger effect = lower value
  normalized growth: 0.971
Locus YHR027C, strain rpn1, stronger effect = lower value
  normalized growth: 0.988
Locus YHR030C, strain SLT2, stronger effect = lower value
  normalized growth: 1.02 and 0.961
Locus YHR079C, strain IRE1 (second series), stronger effect = lower value
  normalized growth: 0.992
Locus YHR079C, strain IRE1, stronger effect = lower value
  normalized growth: 0.99
Locus YHR094C, strain hxt1, stronger effect = lower value
  normalized growth: 1
Locus YHR129C, strain ARP1, stronger effect = lower value
  normalized growth: 1.01
Locus YHR142W, strain chs7, stronger effect = lower value
  normalized growth: 0.978
Locus YHR200W, strain rpn10, stronger effect = lower value
  normalized growth: 1
Locus YIL066C, strain RNR3, stronger effect = lower value
  normalized growth: 1.01
Locus YIL073C, strain SPO22, stronger effect = lower value
  normalized growth: 1.05
Locus YIL125W, strain kgd1, stronger effect = lower value
  normalized growth: 1
Locus YIR030C, strain dcg1, stronger effect = lower value
  normalized growth: 0.999
Locus YJL092W, strain hpr5, stronger effect = lower value
  normalized growth: 0.954
Locus YJL095W, strain BCK1 (second series), stronger effect = lower value
  normalized growth: 0.971
Locus YJL095W, strain BCK1, stronger effect = lower value
  normalized growth: 0.984 and 0.98
Locus YJL115W, strain asf1, stronger effect = lower value
  normalized growth: 0.961
Locus YJL129C, strain trk1, stronger effect = lower value
  normalized growth: 0.953
Locus YJL134W, strain LCB3, stronger effect = lower value
  normalized growth: 1.01
Locus YJL154C, strain vps35, stronger effect = lower value
  normalized growth: 0.971
Locus YJL164C, strain tpk1, stronger effect = lower value
  normalized growth: 1.01
Locus YJL166W, strain qcr8, stronger effect = lower value
  normalized growth: 0.925
Locus YJL168C, strain set2, stronger effect = lower value
  normalized growth: 0.991
Locus YJL187C, strain SWE1 (second series), stronger effect = lower value
  normalized growth: 1.01
Locus YJL187C, strain SWE1, stronger effect = lower value
  normalized growth: 0.975
Locus YJR043C, strain POL32, stronger effect = lower value
  normalized growth: 1.01
Locus YJR066W, strain TOR1, stronger effect = lower value
  normalized growth: 0.93
